This passage reports Potency results from PubChem BioAssay (Tox21).

Results filed as inconclusive are left out. Entries that show only a call come without a potency. Active and inactive are the calls of the source. Calls follow the shape of the full dose curve.
Potency is read from the fitted curve at half-maximal effect.

The assay has as its system estrogen-related receptor alpha (ERRalpha) with PGC-1alpha coactivator, human. The assay can be described thus: qHTS assay to identify small molecule antagonists of the estrogen related receptor signaling pathway with the pleiotropic PPARgamma coactivator (PGC) (AID 1224821). Also: nearly all actives have a fitted effect of over 50% in size. The settings on record: ERR/PGC reporter cell line, luciferase, antagonist mode; series mostly up to 46.1 µM. The source says: National Center for Advancing Translational Sciences [NCATS]
NIH Chemical Genomics Center [NCGC]
U.S. Environmental Protection Agency [EPA]
National Institutes of Environmental Health Sciences [NIEHS]
National Toxicology Program [NTP]
U.S. Food and Drug Administration [FDA]
Estrogen related receptors (ERRs), the first orphan nuclear receptors discovered, play an important role in the control of cellular energy metabolism. ERRs are required for high-energy production in response to the environmental challenges. The pleiotropic PPARgamma coactivator (PGC) is a major partner of ERR and a key regulator in energy homeostasis. Together they have been implicated in the etiology of metabolic disorders such as Type 2 diabetes and metabolic syndrome. ERR-alpha was also identified as an adverse marker for breast cancer progression; ERR-alpha-positive tumors have a poor prognosis. To screen and to identify environmental compounds that perturb the ERR and PGC/ERR signaling pathways could provide valuable information for potential therapeutic or preventive measures in the treatment of metabolic disease. For identifying PGC/ERR antagonists, PGC/ERR cell line (provided by NTP) has been used to screen LOPAC library.
Tox21 Assay Protocol Summary:
The PGC/ERR cells were dispensed at 2,000 cells/5 ul/well in 1536-well white plates using a Multidrop dispenser. After the assay plates were incubated at a 37 C/5% CO2 incubator for 6 hours, 23 nL of compounds dissolved in DMSO, positive and negative controls or DMSO only was transferred to the assay plate by a pin tool. The plates were incubated at 37 C for 18 hours. 4 ul/well of One-Glo reagent was added into the assay plates using a Flying Reagent Dispenser. After 30 min incubation at room temperature, the luminescence intensity in the plates was measured using a ViewLux plate reader.
In general terms: Quantitative high-throughput screening tests each substance at several concentrations.
In the case of `COc1cc(CNC(=O)CCCCCCC(C)C)ccc1O`, the Potency result is “inactive”. Consider `Nc1nc2ccc(Cl)cc2c2nc(-c3ccco3)nn12`, for which the Potency entry was “inactive”.

On to `Cc1cccc(/C=C/c2ccccc2)n1`, for which the Potency entry was “inactive”. As for `O=C1NC(=O)/C(=C/c2ccc(-c3ccc(F)cc3O)o2)S1`, the entry is “inactive”; as for `COc1cc(NS(C)(=O)=O)ccc1Nc1c2ccccc2nc2ccccc12`, “inactive”; as for `C=C1C[C@@]23CC[C@H]4[C@@](C)(CCC[C@@]4(C)C(=O)OC4OC(CO)C(O)C(O)C4O)[C@@H]2CC[C@]1(OC1OC(CO)C(O)C(O)C1OC1OC(CO)C(O)C(O)C1O)C3` (stereo not given in full), “inactive”. As for `COc1cc(/C=C(\C#N)C(=O)Nc2nnc(C(F)(F)F)s2)ccc1OCc1ccc(C(F)(F)F)cc1C(F)(F)F`, the figure is 3.48 µM (active); as for `N[C@@H](CCC(=O)N[C@H](CSN=O)C(=O)NCC(=O)O)C(=O)O`, “inactive”.

Turning to `CCOC(=O)[C@H](CCc1ccccc1)N[C@@H](C)C(=O)N1[C@H](C(=O)O)C[C@H]2CCCC[C@@H]21`, the Potency result is “inactive”. As for `NC[C@H]1O[C@@H](n2cnc3c(N)ncnc32)[C@H](O)[C@@H]1O`, the entry is “inactive”; as for `CCN(CC)CCNC(=O)c1ccc(NS(C)(=O)=O)cc1`, “inactive”. Turning to `Brc1c(Br)c(Br)c2[nH]cnc2c1Br`, the Potency was 6.94 µM (active).

As to `CC(=O)NC[C@H]1CN(c2ccc(N3CCOCC3)c(F)c2)C(=O)O1`, the Potency entry is “inactive”. With `Nc1ccc(CCNc2ncnc3c2ncn3C2OC(CO)C(O)C2O)cc1` (stereo not given), the Potency result is “inactive”.

Regarding `N[C@H]1CONC1=O`, the Potency result is “inactive”. Take `N[C@H](C(=O)O)c1cc(O)cc(O)c1`: the Potency result was “inactive”. On to `N[C@@H](CC(=O)O)C(=O)O`, for which the Potency result was “inactive”. The entry for `NS(=O)(=O)c1ccc(-n2nc(C(F)(F)F)cc2-c2ccc(Cl)cc2)cc1` is “inactive”. The entry for `NCCCCN=C(N)N` is “inactive”. For the compound `C[C@H](O)C(=O)C1=Nc2c(nc(N)[nH]c2=O)NC1`, the Potency result was “inactive”.

`COc1ccc(-c2cc(=O)c3c(O)c(OC)c(OC)cc3o2)cc1O`: the Potency entry is “inactive”. As for `COc1ccc(NC(=O)/C=C/c2ccc(Cl)cc2)cc1`, the entry is “inactive”; as for `NOCC(=O)O`, “inactive”. In the case of `O=C(O)CCC(C(=O)O)N1C(=O)c2ccccc2C1=O` (stereo not given), the Potency result was “inactive”. The entry for `O=C1NC(c2cccc([N+](=O)[O-])c2)=CCN1c1ccccc1O` is “inactive”; for `CN1Cc2sccc2C(c2ccc(O)c(O)c2)C1` (stereo not given) it is “inactive”; for `O=c1onc2n1-c1cc(Br)ccc1OC2` it is “inactive”. Regarding `CCCCCCCC/C=C\CCCCCCCC(=O)NCCO`, the Potency entry was “inactive”. Regarding `CN(C)C(=O)/N=N/C(=O)N(C)C`, the Potency entry was “inactive”. As for `Cc1cc(NC2CCCCC2)nc(-n2nc(C)cc2C)n1`, the Potency was 0.694 µM (active). As for `C[C@H](Cc1ccc(O)c(O)c1)[C@@H](C)Cc1ccc(O)c(O)c1`, the entry is “inactive”. As for `OC[C@H]1O[C@H](n2cnc3c(N[C@H]4CCC[C@@H]4O)ncnc32)[C@H](O)[C@@H]1O`, the Potency entry was “inactive”.

`CCN(CC)CCn1c(=O)c(Cc2ccc(OC)cc2)nc2ccccc21`: the Potency entry was “inactive”.

Turning to `Brc1ccc([C@H]2CN3CCSC3=N2)cc1`, the Potency entry was “inactive”.

Consider `NC(N)=NC(N)=Nc1ccccc1`, for which the Potency result is “inactive”.

As to `COC(=O)[C@H]1[C@H]2C[C@H]3c4[nH]c5ccccc5c4CCN3C[C@H]2CC[C@@H]1O`, the Potency result is “inactive”. As for `O=C(O)C1=CCNCC1`, the entry is “inactive”. As for `c1ccc2nc(C3=NCCN3)ccc2c1`, the entry is “inactive”.

`CN1CCc2cc(NC(=O)Nc3cccnc3)ccc21`: the Potency result was “inactive”. With `CC(C)(C)c1ccc(/C=C/C(=O)Nc2ccc3c(c2)OCCO3)cc1`, the Potency result was “inactive”.
